Measurements as given in ChEMBL document CHEMBL3433997, “St. Jude Leishmania screening dataset” (2016).

Key:
Type in all cases: functional
[1] = target: Solute carrier family 2, facilitated glucose transporter member 1 (Homo sapiens) (UniProt P11166); assay: ST_JUDE_LEISH: Cytotoxicity at 2uM final concentration against transgenic Leishmania Mexicana promastigotes LmGLUT1 that are glucose transport deficient and complemented with the human glucose transporter GLUT1. Activity is measured by DNA content using SYBR green in vitro
[2] = target: Hexose transporter 1 (Plasmodium falciparum) (UniProt O97467); assay: ST_JUDE_LEISH: Cytotoxicity at 2uM final concentration against transgenic Leishmania Mexicana promastigotes LmPfHT that are glucose transport deficient and complemented with the Plasmodium falciparum hexose transporter. Activity is measured by DNA content using SYBR green in vitro
[3] = target: Glucose transporter (Leishmania mexicana) (UniProt O61059); assay: ST_JUDE_LEISH: Cytotoxicity at 2uM final concentration against transgenic Leishmania Mexicana promastigotes LmGT2 that are glucose transport deficient and complemented with the L. Mexicana glucose transporter 2. Activity is measured by DNA content using SYBR green in vitro

Chain of Solute carrier family 2, facilitated glucose transporter member 1 (Homo sapiens) (P11166 whole entry): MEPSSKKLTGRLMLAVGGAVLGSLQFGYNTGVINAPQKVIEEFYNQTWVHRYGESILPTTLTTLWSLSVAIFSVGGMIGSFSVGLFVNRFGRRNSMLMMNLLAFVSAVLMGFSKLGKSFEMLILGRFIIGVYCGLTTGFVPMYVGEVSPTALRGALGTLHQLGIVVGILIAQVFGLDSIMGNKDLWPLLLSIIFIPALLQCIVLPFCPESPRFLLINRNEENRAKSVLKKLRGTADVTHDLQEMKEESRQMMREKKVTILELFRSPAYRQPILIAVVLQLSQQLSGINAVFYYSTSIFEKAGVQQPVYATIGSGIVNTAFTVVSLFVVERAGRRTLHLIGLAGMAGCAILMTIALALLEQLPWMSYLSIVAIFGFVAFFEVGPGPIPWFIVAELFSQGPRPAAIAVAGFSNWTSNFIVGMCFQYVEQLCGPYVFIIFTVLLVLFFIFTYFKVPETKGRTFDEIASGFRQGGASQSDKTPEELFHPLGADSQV

Compound	inhibition [1]	inhibition [2]	inhibition [3]
CO/C(=C\C=C\c1cc2cc(Cl)c(Cl)cc2[nH]1)C(=O)Nc1ccc(NCCN(C)C)nc1	6.97%	6.98%	2.42%
O=C(/C=C/c1ccc(C(F)(F)F)cc1)NCCCCCN1CCCN(C(=O)Nc2ccc(Cl)cc2)CC1	5.01%	4.49%	1.84%
O=C(N[C@@H](Cc1ccccc1)[C@H](O)CNCCC(F)(F)F)c1cccc(CCC2CC2)c1	0.82%	1.82%	2.39%
COc1ccc2nc3cc(Cl)ccc3c(NCCO)c2c1	2.8%	-1.06%	2.4%
CN(C)CCCNCc1ccc(-c2ccc(C(F)(F)F)cc2)cc1	5.63%	4.5%	4.81%
CCOC(=O)c1ccc2[nH]c(-c3ccc(C(=O)NC4CCN(Cc5ccccc5)CC4)s3)nc2c1	4.45%	4.85%	0.16%
O=C(Nc1ccc(F)c(Cl)c1)c1cc([N+](=O)[O-])cc2cn[nH]c12	-0.64%	-0.66%	-2.22%
O=C(NCCCCN1CCN(c2cccc3ccccc23)CC1)c1ccc(NC(=O)c2ccc(Cl)cc2)cc1	2.65%	2.81%	2.29%
NOCCCOc1ccc(Cl)cc1	4.86%	3.73%	3.9%
CC(=NNC(S)=Nc1ccccc1Cl)c1ccccn1	18.6%	19.6%	12.2%
CCCCN(CCCC)CCNC(=O)c1cc(OC(F)(F)F)ccc1O	1%	0.8%	0.03%
Oc1ccc2c(CNCCc3ccccc3)c(O)ccc2c1CNCCc1ccccc1	8.01%	6.13%	6.71%
COc1cc2nc(NCCc3ccccc3)nc(N(C)Cc3ccccc3)c2cc1OC	5.11%	5.4%	2.95%
COc1ccc(-c2cc3ncnc(N4CCN(CCN5CCCC5)CC4)c3s2)cc1	2.34%	0.99%	0.9%
